In paper PMC4336329 (PLoS ONE, 2015):
In all, about 310,000 compounds went through this assay and about 14,000 (4.5%) showed an effect of 50% or more. Effects have a minus sign here. What follows is part of a selection rich in strong results, with near analogues and random picks from the rest.

Each molecule was assayed against human ether-à-go-go-related gene (hERG) potassium channel (human, UniProt Q12809) (assay: primary screen, population patch clamp on CHO cells stably expressing hERG; higher = less effect of the substance).
Sequence of human ether-à-go-go-related gene (hERG) potassium channel (Q12809 whole entry, looked up): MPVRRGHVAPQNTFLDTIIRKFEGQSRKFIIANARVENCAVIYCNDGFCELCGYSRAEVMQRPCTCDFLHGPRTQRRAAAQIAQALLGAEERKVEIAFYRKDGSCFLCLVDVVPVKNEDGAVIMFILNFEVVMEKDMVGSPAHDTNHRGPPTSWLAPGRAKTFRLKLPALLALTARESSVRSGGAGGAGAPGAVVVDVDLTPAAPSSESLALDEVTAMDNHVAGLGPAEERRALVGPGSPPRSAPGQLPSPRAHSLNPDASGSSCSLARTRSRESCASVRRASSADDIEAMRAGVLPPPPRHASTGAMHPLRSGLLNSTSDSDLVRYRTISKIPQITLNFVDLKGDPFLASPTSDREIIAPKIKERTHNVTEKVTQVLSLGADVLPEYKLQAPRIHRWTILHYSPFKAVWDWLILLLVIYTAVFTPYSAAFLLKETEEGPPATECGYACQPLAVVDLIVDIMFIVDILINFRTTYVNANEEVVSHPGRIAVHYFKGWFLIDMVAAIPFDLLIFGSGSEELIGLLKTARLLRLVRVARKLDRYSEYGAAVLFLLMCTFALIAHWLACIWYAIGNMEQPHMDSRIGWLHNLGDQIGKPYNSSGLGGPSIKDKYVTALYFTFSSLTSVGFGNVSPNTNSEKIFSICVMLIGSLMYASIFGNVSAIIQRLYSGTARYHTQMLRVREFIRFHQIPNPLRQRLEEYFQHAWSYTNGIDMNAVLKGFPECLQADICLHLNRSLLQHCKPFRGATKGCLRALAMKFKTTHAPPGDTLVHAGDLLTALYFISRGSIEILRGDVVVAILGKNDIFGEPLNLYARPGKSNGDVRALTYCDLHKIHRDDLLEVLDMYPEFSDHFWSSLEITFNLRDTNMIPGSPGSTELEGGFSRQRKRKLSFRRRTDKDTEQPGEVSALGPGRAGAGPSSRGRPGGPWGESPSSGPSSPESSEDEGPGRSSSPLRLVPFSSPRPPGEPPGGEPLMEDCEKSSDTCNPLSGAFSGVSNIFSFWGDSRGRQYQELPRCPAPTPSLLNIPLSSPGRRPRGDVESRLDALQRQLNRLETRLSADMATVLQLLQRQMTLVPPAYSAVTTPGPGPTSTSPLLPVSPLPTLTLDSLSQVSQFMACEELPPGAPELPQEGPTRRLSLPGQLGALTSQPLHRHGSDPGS
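Note: peak tail current of the secondary pulse compared with the same well before compound.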

Row | SMILES | hERG current change (%, negative = inhibition) at 10uM [%]
1 | c1ccc(-c2nc(N3CCN(c4ccccc4)CC3)nc(-n3ccnc3)n2)cc1 | -2.66
2 | CCc1ccc(C(=O)COC(=O)CNC(=O)COc2ccccc2)cc1 | -57.4
3 | Cc1ccccc1OC1C(=O)N(CC2CCCO2)C1c1ccc2c(c1)OCO2 (stereo not drawn) | -55.8
4 | Cl.OCCNCc1cc(Br)ccc1OCc1ccc(F)cc1 | -49.7
5 | CCOc1ccc(N(CC(=O)Nc2cccc(Br)c2)S(C)(=O)=O)cc1 | -1.12
6 | COc1cccc(CN2CCN(Cc3nc(-c4cccs4)oc3C)CC2CCO)c1 (stereo not drawn) | -57
7 | Cc1ccc2nc(SCC(=O)Nc3cc([N+](=O)[O-])ccc3F)[nH]c2c1 | -57.4
8 | Cl.OC(COCCC12CC3CC(CC(C3)C1)C2)CN1CCCC1 (stereo not drawn) | -30.3
9 | ClC1(Cl)CC1CSc1nnc(-c2ccncc2)o1 (stereo not drawn) | -16.3
10 | COc1ccc(-n2cnnc2SC(C)C(=O)Nc2cccc([N+](=O)[O-])c2)cc1 (stereo not drawn) | -59.3
11 | O=C1CCCS(=O)(=O)c2ccccc21 | 23.8
12 | COc1ccc(-c2[nH]ncc2CN2CCC(N3CCSCC3)CC2)cc1F | -22.5
13 | Cc1nc2cc(NC(=O)Nc3ccc(N4CCOCC4)cc3)ccc2n1C | 6.34
14 | COc1ccc(S(=O)(=O)N2CCN(CC(=O)Nc3cc(OC)cc(OC)c3)CC2)cc1 | -0.404
15 | O=C(NCCN1C(=O)S/C(=C\c2cccnc2)C1=O)c1ccc(S(=O)(=O)N2CCCC2)cc1 | -11.3
16 | CCCCSCCCNC(=O)c1cn(C)c2ccc(S(=O)(=O)N3CCCC3)cc2c1=O | 11.2
17 | COc1ccc(OC)c(Nc2nnc(C)c(=O)[nH]2)c1 | 6.27
18 | COc1cccc(C(=O)NCCC(=O)NCc2cc(=O)n(C)c(=O)n2C)c1 | 13.9
19 | CCOC(=O)c1cccc(NC(=O)C2CCCO2)c1 (stereo not drawn) | 4.7
20 | Clc1ccc2c(c1)C(c1ccccc1Cl)=NCc1nncn1-2 | -4.37
21 | CCc1c(C)nc2ncnn2c1N1CCCC(C(=O)NCCc2ccccc2)C1 (stereo not drawn) | -15.2
22 | O=C(CN1CCCN(S(=O)(=O)c2ccc(F)cc2)CC1)Nc1ccccc1Br | -49.1
23 | C[n+]1cn(Cc2ccc(C#N)cc2)c2ccccc21.[Cl-] | 2.75

Row | SMILES | hERG current change (%, negative = inhibition) at 10uM [%]
24 | Cn1c(CC(=O)Nc2ccccc2)nnc1SCCOc1ccccc1 | 2.08
25 | Cc1noc(C(=O)Nc2ccc(F)c(Cl)c2)c1Cl | 8.86
26 | O=C(c1ccccc1)N1CCN(c2ccccc2F)CC1 | 10.1
27 | CCC(=O)Nc1ccc(OCC2CCCO2)cc1 (stereo not drawn) | 7.08
28 | CCCn1c(N)c(C(=O)COC(=O)c2c(C)noc2C)c(=O)n(C)c1=O | -21
29 | Cc1ccccc1N1CCN(C2CCCN(C(=O)c3cc(CC(C)C)nn3C)C2)CC1 (stereo not drawn) | -31.7
30 | C=CCn1c(=O)n2ncnc2c2c3c(sc21)CCCC3 | -59.3
31 | Cc1ccc(C)c(NC(=O)CN(C)C(=O)/C=C/c2ccco2)c1 | 15.7
32 | C=CCSc1n[nH]c(-c2ccc(OCCCC)cc2)n1 | -7.32
33 | Cc1cc(NCCc2ccccc2F)n2ncnc2n1 | -1.21
34 | COc1ccc(N(C)C(=O)c2cnc(N3CCN(c4ncccn4)CC3)c3ccccc23)cc1 | -11.8
35 | O=C(N/C(=C/c1cccc([N+](=O)[O-])c1)C(=O)N1CCCC1)c1ccccc1 | -46
36 | O=C(Nc1nc2n(n1)C(c1ccc(Cl)cc1)CC(c1ccc(Cl)cc1)N2)c1ccco1 (stereo not drawn) | -38.3
37 | Cc1ccc(C(=O)OCc2nnc(-c3ccccc3)o2)s1 | -7.37
38 | O=C1CC(N2CCN(c3nc4ccccc4s3)CC2)C(=O)N1Cc1cccs1 (stereo not drawn) | -62.3
39 | Cc1cc(NC(=O)c2ccc(Cl)cc2)cc(C)c1OCC(=O)N1CCOCC1 | -52.4
40 | O=C(CN1C(=O)NC2(CCc3ccccc32)C1=O)c1ccc(F)cc1 (stereo not drawn) | -57.4
41 | CC1(COS(N)(=O)=O)CCCCC1 | 1.76
42 | O=C(O)CSc1ncnc2sc(-c3ccccc3)cc12 | 23.6
43 | Cc1cccn2c(=O)c3cc(C(=O)NCC4CCCO4)c(=N)n(CC4CCCO4)c3nc12 (stereo not drawn) | -81.9
44 | O=C(Nc1ccccc1Cl)c1ccc2c(=O)n3c(nc2c1)CCC3 | -6.14
45 | Cc1ccc(C(=O)N/C(=C\c2ccccc2)C(=O)NCC2CCCO2)cc1 (stereo not drawn) | -24.3
46 | Cc1nn(Cc2ccccc2)c(C)c1NC(=O)Cn1nc([N+](=O)[O-])c(Cl)c1C | -10.4

Row | SMILES | hERG current change (%, negative = inhibition) at 10uM [%]
47 | CCc1cccc(NS(=O)(=O)c2c(C)[nH]c(=O)[nH]c2=O)c1 | 20.8
48 | Cc1ccc(NCC(=O)N/N=C\c2cccc(O)c2)cc1 | 1.98
49 | CCOc1ccc2nc(CN3CCN(Cc4ccccc4OCC)C(CCO)C3)ccc2c1 (stereo not drawn) | -56.9
50 | COc1ccc(C(CNC(=O)c2cc(C)on2)N(C)C)cc1 (stereo not drawn) | 22.1
51 | CCN1CCN(CC(=O)Nc2ccc(Cl)c(Cl)c2)C(=O)C1=O | -5.76
52 | Cc1ccccc1NC(=O)CN1CCN(Cc2ccccc2)CC1 | -36.1
53 | Cc1ccc(-c2noc(-c3ccccc3C(=O)N3CCCC3)n2)cc1 | -32.3
54 | Cc1oc(-c2ccccc2)nc1CS(=O)CC(=O)NC1CCCCCC1 (stereo not drawn) | -11.5
55 | O=C(O)c1cc(-c2cccc(Cl)c2)nc2nc(N3CCCCC3)sc12 | 8.18
56 | C=CCNC(=O)c1onc(CSc2ccc(F)c(F)c2)c1C(=O)NCC=C | -64.5
57 | O=C1CCCCC1C(Nc1ccc(Br)cc1)c1ccccc1 (stereo not drawn) | 4.34
58 | CC(=O)N1CCN=C1SCc1ccccc1F | 12.6
59 | COc1ccc(C2c3ccc4ccccc4c3Oc3ncn(CCN4CCOCC4)c(=N)c32)cc1 (stereo not drawn) | -74.1
60 | O=C(c1ccco1)N1CCN(c2ccc([N+](=O)[O-])cc2Cl)CC1 | -71.4
61 | COc1cc(OC)c2ccc(=O)oc2c1C(CC(=O)N1CCCC1)c1ccc(N(C)C)cc1 (stereo not drawn) | 10.2
62 | Cc1ccc(N(CC(O)CN2CCOCC2)S(=O)(=O)c2ccc3ccccc3c2)cc1 (stereo not drawn) | -67.4
63 | c1ccc(SCCOCCN2CCc3ccccc3C2)cc1 | -75.3
64 | Cc1ccc(N(CC(=O)NCc2ccccc2)C(=O)CCC(=O)Nc2ccccn2)cc1C | 16.4
65 | COc1ccccc1-c1coc2c(CN3CCC(C)CC3)c(O)ccc2c1=O | 7.18
66 | CC1CCc2nc(NC(=O)CN3CCN(c4ccccc4)CC3)sc2C1 (stereo not drawn) | -6.29
67 | COCCNc1nc(N)c([N+](=O)[O-])c(NC2CCCCC2)n1 | 4.56
68 | Cc1ccc(CNc2oc(COc3ccccc3Cl)nc2C#N)cc1 | 13.2
69 | CCC(NC(=O)c1ccccc1NC(=O)c1ccco1)C(=O)NNC(=O)c1ccc(OC)cc1 (stereo not drawn) | 10.3

Row | SMILES | hERG current change (%, negative = inhibition) at 10uM [%]
70 | Cc1ccc(/C=N/NC(=O)C(NC(=O)c2ccccc2)c2n[nH]c(=O)c3ccccc23)cc1 (stereo not drawn) | -2.54
71 | Cc1ccc(N(C(=O)c2ccc(S(=O)(=O)N3CCCC3)cc2)C2C=CS(=O)(=O)C2)cc1 (stereo not drawn) | -32.9
72 | Cc1cc(C(=O)COC(=O)C2=NNC(=O)CC2)c(C)n1-c1ccc(OC(F)F)cc1 | -48.4
73 | CC1CCCCN1S(=O)(=O)c1ccc(C(=O)N(CCCN(C)C)c2nc3ccc(Br)cc3s2)cc1.Cl (stereo not drawn) | -37
74 | Cl.Fc1ccc(COc2ccc(Br)cc2CNCc2ccncc2)cc1 | -74.7
75 | CC1(C)OC(C)(C)/C(=C/Nc2ccccc2)C1=O | 10.2
76 | CCc1cccc(NC(=O)COC(=O)c2cc([N+](=O)[O-])ccc2N2CCOCC2)c1 | -7.99
77 | Cc1cc(=O)n2nc(N3CCCC(C(=O)N4CCN(C)CC4)C3)sc2n1 (stereo not drawn) | -7.39
78 | COc1ccc(C=C(c2nc3ccccc3s2)c2nc3ccccc3s2)cc1O | 3.94
79 | CCOc1ccccc1N1CC(C(=O)NNC(=O)c2cc(OC)c(OC)c(OC)c2)CC1=O (stereo not drawn) | 9
80 | CC(=O)N1CCN(C(=O)c2ccc(-c3ccccc3Cl)o2)CC1 | -20
81 | S=C(Nc1cccc(Cl)c1)NC1CCCCC1 | 7.58
82 | CC1CCN(CCC(=O)Nc2ccc(Cl)cc2)CC1.Cl | -56.9
83 | O=C(CSc1ccc2nnc(-c3ccccn3)n2n1)N1CCOCC1 | -24.5
84 | CC(=O)c1ccc(NC(=O)CSc2nnc(-c3ccco3)o2)cc1 | -73.9
85 | Cc1ccc(N=C2C(=O)Nc3ccccc32)cc1C | 7.9
86 | CCOc1ccc(/C=N/NC2=NCCCCC2)cc1 | -69.3
87 | CCOc1ccc(CSC2=NCCN2)cc1Cl.Cl | -50.9
88 | Cc1ccc(CN2CCN(C/C(Cl)=C/c3ccccc3)CC2CCO)o1 (stereo not drawn) | -45.2
89 | O=C(NCCc1ccccn1)c1ccc(OC2CCN(CCc3ccccc3)CC2)cc1 | -41.9
90 | COc1nc(OC)nc(N2CCC(NC(=O)C(Cc3ccc(C(C)C)cc3)NC(C)=O)CC2)n1 (stereo not drawn) | 5.87
